The supplement of paper PMC10849652
Targets with a hit are over-represented here; the source holds about 8,800 in all. About 0.5% of all pairs of compound and target were hits.

Columns and labels:
Assay in all cases: log2 fold change, soluble protein after heating vs DMSO (PISA); higher = thermal stabilisation; K562 lysate, 10 uM; active = over 0.2 and 3.5 SD of the protein, either way, in both replicates (recomputed)
[1] = compound: C1=CC=C(C=C1)[C@H](COC2=CC3=C(C=C2)NC(=O)N3)NC(=O)C4=CC=CN(C4=O)CC5=CC(=C(C=C5)F)F
Procedure, shortened: (§1)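 Following dounce homogenisation of K562 pellets in PBS pH 7.4 with 1 mM MgCl2, crude extract at 1 mg/mL protein was incubated for 30 min with 10 μM compound. Aliquots were then heated for 3 min over 48°C-58°C and pooled, NP-40 was added to 0.5% at 4°C, and soluble protein was recovered as the supernatant at 21,000xg for 90 min. Channel-sum-equalised TMTpro 16plex LC-MS/MS quantified this protein. Each value, from duplicates, is a log-two fold change in thermal stability relative to solvent controls.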

[2] = compound: CC1=C(SC2=C1C(=N[C@H](C3=NN=C(N32)C)CC(=O)N)C4=CC=C(C=C4)Cl)C
Procedure, shortened: as §1

[3] = compound: CC1=C2C(=CC=C1)N=C(N(C2=O)C3=CC=CC=C3C)CN4C=NC5=C(N=CN=C54)N
Procedure, shortened: as §1

[4] = compound: Cc1sc2c(c1C)C(c1ccc(Cl)cc1)=N[C@@H](CC(=O)OC(C)(C)C)c1nnc(C)n1-2
Procedure, shortened: as §1

[5] = compound: c1ccc([C@@H]2C[C@H]2NC2CCNCC2)cc1
Procedure, shortened: as §1

Measured: log2 fold change

CHAF1A (UniProt Q13111)
UniProt Q13111, sequence (Q13111 whole entry, looked up): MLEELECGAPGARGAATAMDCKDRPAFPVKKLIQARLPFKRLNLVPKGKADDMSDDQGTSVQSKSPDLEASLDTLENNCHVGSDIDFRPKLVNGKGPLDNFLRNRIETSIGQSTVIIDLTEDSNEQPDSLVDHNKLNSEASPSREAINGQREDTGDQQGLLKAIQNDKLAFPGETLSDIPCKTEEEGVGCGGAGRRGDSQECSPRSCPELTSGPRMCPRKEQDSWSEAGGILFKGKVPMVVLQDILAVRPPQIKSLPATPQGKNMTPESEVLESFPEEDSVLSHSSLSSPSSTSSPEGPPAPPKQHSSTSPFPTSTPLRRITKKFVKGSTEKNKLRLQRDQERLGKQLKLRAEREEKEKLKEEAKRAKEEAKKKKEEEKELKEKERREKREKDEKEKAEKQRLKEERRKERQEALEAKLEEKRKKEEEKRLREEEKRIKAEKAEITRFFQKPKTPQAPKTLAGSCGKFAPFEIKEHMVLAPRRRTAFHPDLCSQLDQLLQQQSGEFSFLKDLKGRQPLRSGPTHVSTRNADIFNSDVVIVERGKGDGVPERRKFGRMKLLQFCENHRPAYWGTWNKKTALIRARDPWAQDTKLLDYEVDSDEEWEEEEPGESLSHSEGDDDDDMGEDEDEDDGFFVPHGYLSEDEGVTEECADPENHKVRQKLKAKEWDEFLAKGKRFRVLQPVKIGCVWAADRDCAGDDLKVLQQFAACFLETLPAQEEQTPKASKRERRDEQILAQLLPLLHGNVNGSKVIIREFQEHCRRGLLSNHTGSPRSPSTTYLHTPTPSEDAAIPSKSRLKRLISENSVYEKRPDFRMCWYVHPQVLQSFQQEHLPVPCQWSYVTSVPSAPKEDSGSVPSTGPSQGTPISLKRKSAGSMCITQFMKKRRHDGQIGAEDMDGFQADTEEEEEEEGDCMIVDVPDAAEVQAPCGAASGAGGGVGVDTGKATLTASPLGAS
inactive: [1] -0.099 | [2] 0.136 | [3] 0.041 | [4] 0.017 | [5] 0.022

CHCHD2 (UniProt Q9Y6H1)
inactive: [1] -0.123 | [2] -0.043 | [3] -0.015 | [4] 0.062 | [5] -0.01

ATP13A1 (UniProt Q9HD20)
inactive: [1] 0.006 | [2] -0.001 | [3] 0.079 | [4] 0.064 | [5] 0.03

CAMK1 (UniProt Q14012)
UniProt Q14012, sequence (Q14012 whole entry, looked up): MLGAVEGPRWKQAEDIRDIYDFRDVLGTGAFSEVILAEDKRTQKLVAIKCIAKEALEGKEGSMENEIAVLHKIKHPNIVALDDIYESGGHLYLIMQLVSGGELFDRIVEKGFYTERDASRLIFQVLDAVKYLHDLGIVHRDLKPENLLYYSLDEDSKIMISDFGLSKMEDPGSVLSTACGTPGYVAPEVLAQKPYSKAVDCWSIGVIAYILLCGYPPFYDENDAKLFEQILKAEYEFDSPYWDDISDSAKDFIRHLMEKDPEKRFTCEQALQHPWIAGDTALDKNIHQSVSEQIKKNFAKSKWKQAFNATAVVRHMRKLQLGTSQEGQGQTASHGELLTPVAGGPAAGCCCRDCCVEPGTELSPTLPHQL
inactive: [1] 0.096 | [2] 0.014 | [3] -0.007 | [4] 0.026 | [5] -0.047

CAMKK2 (UniProt Q96RR4)
inactive: [1] 0.002 | [2] -0.047 | [3] 0.072 | [4] 0.051 | [5] -0.013

BRAF (UniProt P15056)
inactive: [1] -0.024 | [2] -0.051 | [3] 0.012 | [4] -0.017 | [5] -0.06

CDC25C (UniProt P30307)
UniProt P30307, sequence (P30307 whole entry, looked up): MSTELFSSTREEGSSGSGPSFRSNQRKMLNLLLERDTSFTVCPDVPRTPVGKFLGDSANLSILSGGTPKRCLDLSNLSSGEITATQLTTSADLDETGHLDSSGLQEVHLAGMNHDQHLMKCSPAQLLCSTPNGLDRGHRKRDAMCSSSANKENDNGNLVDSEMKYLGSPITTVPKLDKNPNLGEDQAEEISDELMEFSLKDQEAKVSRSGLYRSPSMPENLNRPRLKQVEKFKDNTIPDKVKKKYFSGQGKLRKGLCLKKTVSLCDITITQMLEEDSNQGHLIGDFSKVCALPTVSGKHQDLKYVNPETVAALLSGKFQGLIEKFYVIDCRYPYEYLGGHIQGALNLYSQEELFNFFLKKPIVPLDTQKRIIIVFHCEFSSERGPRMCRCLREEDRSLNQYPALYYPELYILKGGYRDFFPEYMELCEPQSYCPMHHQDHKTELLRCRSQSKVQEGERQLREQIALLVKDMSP
inactive: [1] 0.018 | [2] -0.011 | [3] 0.023 | [4] 0.07 | [5] 0.027

ATM (UniProt Q13315)
UniProt Q13315, sequence (Q13315 whole entry, looked up): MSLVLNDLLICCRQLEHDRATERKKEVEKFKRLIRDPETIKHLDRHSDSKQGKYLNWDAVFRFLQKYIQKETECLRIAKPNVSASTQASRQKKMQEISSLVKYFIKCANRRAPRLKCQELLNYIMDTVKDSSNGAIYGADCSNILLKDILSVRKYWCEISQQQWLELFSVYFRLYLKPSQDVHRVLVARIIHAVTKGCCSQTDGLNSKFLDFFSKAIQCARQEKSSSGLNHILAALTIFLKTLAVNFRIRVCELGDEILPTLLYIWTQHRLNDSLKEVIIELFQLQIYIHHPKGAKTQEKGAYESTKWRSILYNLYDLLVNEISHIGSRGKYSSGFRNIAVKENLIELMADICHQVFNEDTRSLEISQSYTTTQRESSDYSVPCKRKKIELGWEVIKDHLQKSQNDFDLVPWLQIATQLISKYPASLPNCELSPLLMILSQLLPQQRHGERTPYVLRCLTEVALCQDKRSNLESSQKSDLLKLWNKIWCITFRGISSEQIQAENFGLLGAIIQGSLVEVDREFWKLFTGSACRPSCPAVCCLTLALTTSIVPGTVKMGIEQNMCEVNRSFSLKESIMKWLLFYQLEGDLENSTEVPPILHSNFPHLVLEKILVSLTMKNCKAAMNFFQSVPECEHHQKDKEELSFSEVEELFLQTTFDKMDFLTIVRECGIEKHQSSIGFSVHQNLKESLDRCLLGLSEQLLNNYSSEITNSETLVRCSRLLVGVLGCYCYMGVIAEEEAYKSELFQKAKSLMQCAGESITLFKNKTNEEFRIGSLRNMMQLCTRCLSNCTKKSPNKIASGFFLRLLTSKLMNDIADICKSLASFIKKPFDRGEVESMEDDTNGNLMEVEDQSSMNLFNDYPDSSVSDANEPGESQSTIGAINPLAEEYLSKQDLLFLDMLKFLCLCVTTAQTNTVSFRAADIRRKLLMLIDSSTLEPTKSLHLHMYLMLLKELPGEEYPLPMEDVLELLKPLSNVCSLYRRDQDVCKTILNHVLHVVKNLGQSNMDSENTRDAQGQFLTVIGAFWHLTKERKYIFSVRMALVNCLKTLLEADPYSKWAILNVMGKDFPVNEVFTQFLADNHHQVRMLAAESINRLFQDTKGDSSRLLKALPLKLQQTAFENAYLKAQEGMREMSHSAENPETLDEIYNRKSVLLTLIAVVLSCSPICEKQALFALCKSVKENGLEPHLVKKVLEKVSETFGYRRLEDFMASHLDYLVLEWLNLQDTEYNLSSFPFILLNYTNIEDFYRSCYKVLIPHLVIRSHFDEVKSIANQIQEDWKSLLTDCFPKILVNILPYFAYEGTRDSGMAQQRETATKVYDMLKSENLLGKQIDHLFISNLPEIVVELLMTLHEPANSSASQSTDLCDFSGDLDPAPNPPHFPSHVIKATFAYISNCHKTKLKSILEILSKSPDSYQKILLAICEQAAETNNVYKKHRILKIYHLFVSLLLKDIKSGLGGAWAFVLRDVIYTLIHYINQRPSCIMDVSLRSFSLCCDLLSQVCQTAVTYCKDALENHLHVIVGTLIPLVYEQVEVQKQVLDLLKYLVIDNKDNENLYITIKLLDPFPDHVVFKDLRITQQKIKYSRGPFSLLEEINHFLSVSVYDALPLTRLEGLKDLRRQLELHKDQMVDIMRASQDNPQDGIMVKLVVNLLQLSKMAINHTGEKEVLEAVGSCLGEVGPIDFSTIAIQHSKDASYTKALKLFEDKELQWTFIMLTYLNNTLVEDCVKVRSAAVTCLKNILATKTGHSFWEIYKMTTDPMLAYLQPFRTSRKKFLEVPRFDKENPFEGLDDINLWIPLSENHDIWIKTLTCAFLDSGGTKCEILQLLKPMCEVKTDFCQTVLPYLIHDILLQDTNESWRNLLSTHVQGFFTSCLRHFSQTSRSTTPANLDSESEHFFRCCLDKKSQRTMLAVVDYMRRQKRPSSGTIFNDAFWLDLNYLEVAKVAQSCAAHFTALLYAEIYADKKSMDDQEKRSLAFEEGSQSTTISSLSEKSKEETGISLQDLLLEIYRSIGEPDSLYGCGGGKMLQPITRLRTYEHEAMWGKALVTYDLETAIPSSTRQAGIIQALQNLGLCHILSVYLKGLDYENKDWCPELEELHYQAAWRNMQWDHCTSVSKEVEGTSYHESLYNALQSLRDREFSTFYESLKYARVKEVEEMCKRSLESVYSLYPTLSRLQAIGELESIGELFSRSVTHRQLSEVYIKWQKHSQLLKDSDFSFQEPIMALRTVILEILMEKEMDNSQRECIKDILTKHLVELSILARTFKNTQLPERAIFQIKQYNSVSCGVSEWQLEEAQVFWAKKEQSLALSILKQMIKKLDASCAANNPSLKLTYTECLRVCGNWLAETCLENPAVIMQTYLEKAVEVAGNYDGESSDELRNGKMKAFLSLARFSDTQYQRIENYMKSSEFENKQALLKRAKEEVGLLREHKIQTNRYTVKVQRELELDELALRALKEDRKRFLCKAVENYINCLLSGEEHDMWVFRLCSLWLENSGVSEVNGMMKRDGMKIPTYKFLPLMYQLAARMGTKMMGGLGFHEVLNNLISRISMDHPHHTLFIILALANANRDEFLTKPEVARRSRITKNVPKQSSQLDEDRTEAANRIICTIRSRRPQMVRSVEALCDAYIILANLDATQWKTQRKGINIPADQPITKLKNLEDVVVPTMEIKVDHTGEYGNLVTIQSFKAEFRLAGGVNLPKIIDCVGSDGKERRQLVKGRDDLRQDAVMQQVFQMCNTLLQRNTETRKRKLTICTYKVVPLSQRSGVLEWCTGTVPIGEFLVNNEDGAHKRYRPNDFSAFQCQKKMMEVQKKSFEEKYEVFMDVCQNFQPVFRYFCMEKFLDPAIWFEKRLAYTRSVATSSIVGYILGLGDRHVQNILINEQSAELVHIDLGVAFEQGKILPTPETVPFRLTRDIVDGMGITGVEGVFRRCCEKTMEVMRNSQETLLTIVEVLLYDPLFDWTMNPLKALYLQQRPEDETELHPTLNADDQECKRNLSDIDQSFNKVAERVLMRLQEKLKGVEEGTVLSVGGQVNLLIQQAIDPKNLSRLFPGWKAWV
inactive: [1] -0.015 | [2] 0.013 | [3] -0.037 | [4] 0.038 | [5] -0.036

CENPQ (UniProt Q7L2Z9)
UniProt Q7L2Z9, sequence (Q7L2Z9 whole entry, looked up): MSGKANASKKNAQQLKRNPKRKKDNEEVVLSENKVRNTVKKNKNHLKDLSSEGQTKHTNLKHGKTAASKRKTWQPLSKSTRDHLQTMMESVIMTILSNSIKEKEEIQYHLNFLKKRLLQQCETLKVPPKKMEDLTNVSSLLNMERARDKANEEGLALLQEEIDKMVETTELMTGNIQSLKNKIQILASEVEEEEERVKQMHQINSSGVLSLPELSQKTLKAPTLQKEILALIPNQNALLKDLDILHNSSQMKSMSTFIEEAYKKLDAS
inactive: [1] -0.02 | [2] -0.02 | [3] 0.038 | [4] 0.021 | [5] -0.013
